Assay results from article PMC7862700, “An all-to-all approach to the identification of sequence-specific readers for epigenetic DNA modifications on cytosine”.

Key:
Test in all cases: DAPPL (digital affinity profiling via proximity ligation, sequencing); 10 mM Tris-HCl pH 7.5, 50 mM NaCl, 1 mM DTT, 4% glycerol, room temperature, 30 min; GST-TFs on glutathione beads, 16-mer random dsDNA library, 0.1% formaldehyde crosslink after washing; high values mean tight binding
FEV = molecular target: T1, FEV (Homo sapiens, UniProt Q99581 1-238); conditions: protein: recombinant; tags: N-terminal GST; dsDNA, one strand shown
T1 sequence: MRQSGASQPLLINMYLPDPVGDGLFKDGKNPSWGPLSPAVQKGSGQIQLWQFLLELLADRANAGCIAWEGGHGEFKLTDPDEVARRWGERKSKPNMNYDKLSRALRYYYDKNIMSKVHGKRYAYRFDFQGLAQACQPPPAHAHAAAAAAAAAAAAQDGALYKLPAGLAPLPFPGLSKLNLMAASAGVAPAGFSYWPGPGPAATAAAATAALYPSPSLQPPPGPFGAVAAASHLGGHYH
Method in brief: (§1)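 The binding signal reported is, for every hexamer, its read frequency for a factor over its read frequency for the tag-only sample. Reads came from pools of yeast-expressed, GST-fused human transcription factors on glutathione beads, barcoded with DNA and mixed with that sample, which were incubated with 200 nmole of a random double-stranded 16-mer DNA library in Tris/NaCl/DTT/glycerol buffer at room temperature for 30 min. After washing, the pools were crosslinked with 0.1% formaldehyde, proximity-ligated with BsaI/T4 ligase for 1 h at 37 °C, PCR-amplified and sequenced on an Illumina NextSeq500.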

ETV5 = ETV5 (Homo sapiens, UniProt P41161 1-510); conditions: protein: recombinant; tags: N-terminal GST; dsDNA, one strand shown
Method in brief: as §1

HSF1 = HSF1 (Homo sapiens, UniProt Q00613 1-529); conditions: protein: recombinant; tags: N-terminal GST; chain copies: 3; dsDNA, one strand shown
Method in brief: as §1

SPIC = molecular target: T2, SPIC (Homo sapiens, UniProt Q8N5J4 1-248); conditions: protein: recombinant; tags: N-terminal GST; dsDNA, one strand shown
T2 sequence: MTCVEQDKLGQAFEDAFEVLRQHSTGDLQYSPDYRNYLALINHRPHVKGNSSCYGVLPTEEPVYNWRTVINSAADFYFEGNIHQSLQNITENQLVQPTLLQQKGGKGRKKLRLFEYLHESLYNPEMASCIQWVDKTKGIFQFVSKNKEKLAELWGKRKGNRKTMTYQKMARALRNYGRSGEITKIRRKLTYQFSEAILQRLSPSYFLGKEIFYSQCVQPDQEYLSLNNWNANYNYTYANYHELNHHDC
Method in brief: as §1

ELF4 = ELF4 (Homo sapiens, UniProt Q99607 1-663); conditions: protein: recombinant; tags: N-terminal GST; dsDNA, one strand shown
Method in brief: as §1

ELK4 = molecular target: T3, ELK4 (Homo sapiens, UniProt P28324-2 1-405); conditions: protein: recombinant; tags: N-terminal GST; dsDNA, one strand shown
T3 sequence: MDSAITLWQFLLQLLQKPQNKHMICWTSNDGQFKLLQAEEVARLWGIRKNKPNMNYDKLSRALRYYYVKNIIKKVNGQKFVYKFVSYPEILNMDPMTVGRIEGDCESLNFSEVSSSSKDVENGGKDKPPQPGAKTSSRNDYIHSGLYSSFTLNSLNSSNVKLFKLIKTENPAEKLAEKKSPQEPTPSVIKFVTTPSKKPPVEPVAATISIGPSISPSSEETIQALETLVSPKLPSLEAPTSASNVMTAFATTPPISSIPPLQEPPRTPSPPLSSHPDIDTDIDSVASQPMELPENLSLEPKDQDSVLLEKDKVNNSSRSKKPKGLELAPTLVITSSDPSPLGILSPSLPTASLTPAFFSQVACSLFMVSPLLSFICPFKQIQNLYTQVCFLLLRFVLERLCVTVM
Method in brief: as §1

ETV2 = molecular target: T4, ETV2 (Homo sapiens, UniProt O00321 1-342); conditions: protein: recombinant; tags: N-terminal GST; dsDNA, one strand shown
T4 sequence: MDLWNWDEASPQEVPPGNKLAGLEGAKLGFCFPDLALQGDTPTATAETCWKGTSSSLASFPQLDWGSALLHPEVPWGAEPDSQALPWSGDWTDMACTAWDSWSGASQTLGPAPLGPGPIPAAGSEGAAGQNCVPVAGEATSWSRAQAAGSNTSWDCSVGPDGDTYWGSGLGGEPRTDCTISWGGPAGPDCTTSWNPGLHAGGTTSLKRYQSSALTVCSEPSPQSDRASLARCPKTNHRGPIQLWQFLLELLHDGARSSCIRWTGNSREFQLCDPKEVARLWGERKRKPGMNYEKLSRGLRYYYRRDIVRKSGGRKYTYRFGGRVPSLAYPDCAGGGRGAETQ
Method in brief: as §1

ELF3 = molecular target: T5, ELF3 (Homo sapiens, UniProt P78545 1-371); conditions: protein: recombinant; tags: N-terminal GST; dsDNA, one strand shown
T5 sequence: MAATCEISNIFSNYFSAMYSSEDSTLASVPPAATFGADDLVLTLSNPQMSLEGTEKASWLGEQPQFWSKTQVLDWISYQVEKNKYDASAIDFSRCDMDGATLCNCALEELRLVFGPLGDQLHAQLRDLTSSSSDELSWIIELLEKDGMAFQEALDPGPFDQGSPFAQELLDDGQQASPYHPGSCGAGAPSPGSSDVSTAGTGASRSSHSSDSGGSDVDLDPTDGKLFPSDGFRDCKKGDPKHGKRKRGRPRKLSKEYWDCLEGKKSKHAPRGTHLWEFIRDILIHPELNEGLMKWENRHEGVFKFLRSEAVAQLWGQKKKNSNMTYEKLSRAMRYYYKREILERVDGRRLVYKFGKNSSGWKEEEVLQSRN
Method in brief: as §1

ETV1 = ETV1 (Homo sapiens, UniProt P50549 1-477); conditions: protein: recombinant; tags: N-terminal GST; dsDNA, one strand shown
Method in brief: as §1

ERF = molecular target: T6, ERF (Homo sapiens, UniProt P50548 1-548); conditions: protein: recombinant; tags: N-terminal GST; dsDNA, one strand shown
T6 sequence: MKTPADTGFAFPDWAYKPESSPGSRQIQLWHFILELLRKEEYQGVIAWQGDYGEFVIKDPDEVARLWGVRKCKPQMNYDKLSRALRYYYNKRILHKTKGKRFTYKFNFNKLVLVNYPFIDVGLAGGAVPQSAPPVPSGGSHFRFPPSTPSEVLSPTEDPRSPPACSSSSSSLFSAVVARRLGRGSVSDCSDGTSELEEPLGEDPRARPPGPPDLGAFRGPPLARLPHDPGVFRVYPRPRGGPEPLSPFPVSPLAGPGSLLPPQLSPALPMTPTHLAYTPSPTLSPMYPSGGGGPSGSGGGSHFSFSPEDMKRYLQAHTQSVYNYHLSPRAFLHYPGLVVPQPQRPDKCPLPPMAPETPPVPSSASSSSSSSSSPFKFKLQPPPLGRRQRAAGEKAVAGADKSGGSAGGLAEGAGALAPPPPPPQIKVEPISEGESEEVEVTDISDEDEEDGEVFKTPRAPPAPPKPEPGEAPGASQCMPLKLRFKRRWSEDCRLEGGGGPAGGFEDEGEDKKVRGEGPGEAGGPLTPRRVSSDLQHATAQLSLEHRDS
Method in brief: as §1

ETV3L = molecular target: T7, ETV3L (Homo sapiens, UniProt Q6ZN32 1-361); conditions: protein: recombinant; tags: N-terminal GST; dsDNA, one strand shown
T7 sequence: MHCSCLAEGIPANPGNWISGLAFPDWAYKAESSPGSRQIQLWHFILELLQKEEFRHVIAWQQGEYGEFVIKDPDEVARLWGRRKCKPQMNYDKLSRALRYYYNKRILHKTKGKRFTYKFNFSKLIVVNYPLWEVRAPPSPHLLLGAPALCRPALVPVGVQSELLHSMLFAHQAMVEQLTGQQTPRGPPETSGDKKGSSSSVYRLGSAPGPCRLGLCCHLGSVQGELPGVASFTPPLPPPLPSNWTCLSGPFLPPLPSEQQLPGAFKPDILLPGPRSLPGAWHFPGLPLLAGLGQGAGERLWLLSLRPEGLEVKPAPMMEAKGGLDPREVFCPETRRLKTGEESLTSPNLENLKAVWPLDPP
Method in brief: as §1

ETS2 = molecular target: T8, ETS2 (Homo sapiens, UniProt P15036 1-469); conditions: protein: recombinant; tags: N-terminal GST; dsDNA, one strand shown
T8 sequence: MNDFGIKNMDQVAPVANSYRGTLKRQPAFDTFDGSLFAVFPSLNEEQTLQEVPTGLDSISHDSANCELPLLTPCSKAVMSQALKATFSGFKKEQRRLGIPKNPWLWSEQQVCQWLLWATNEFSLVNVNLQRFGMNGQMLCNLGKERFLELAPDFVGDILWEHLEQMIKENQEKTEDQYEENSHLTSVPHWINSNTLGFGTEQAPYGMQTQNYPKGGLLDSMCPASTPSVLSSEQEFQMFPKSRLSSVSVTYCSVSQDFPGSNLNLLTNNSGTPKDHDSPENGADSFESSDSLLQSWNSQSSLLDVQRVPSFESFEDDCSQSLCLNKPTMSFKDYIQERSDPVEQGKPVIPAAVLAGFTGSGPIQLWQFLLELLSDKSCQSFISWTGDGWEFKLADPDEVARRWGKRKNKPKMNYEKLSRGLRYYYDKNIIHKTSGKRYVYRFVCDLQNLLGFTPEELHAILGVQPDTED
Method in brief: as §1

SPDEF = molecular target: T9, SPDEF (Homo sapiens, UniProt O95238 1-335); conditions: protein: recombinant; tags: N-terminal GST; dsDNA, one strand shown
T9 sequence: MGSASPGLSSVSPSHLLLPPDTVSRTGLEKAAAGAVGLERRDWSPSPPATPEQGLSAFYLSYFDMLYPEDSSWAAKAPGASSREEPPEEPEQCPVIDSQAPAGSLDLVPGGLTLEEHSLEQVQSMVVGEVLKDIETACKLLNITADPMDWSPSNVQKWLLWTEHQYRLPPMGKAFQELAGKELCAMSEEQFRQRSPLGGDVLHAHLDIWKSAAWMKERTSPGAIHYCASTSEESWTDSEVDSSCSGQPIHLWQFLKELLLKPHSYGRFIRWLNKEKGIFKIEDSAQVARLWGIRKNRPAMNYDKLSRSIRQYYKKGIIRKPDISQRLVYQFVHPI
Method in brief: as §1

ETV7 = molecular target: T10, ETV7 (Homo sapiens, UniProt Q9Y603 1-341); conditions: protein: recombinant; tags: N-terminal GST; dsDNA, one strand shown
T10 sequence: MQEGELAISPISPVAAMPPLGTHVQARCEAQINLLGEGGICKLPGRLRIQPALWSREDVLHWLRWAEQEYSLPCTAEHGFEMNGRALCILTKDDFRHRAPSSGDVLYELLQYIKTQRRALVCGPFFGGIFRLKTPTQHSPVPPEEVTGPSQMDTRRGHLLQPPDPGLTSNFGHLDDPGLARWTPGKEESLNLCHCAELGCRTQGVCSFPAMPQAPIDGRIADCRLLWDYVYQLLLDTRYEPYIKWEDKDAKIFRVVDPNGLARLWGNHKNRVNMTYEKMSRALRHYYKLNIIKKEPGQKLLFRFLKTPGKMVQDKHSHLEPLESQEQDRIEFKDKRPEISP
Method in brief: as §1

ELF5 = molecular target: T11, ELF5 (Homo sapiens, UniProt Q9UKW6-2 1-255); conditions: protein: recombinant; tags: N-terminal GST; dsDNA, one strand shown
T11 sequence: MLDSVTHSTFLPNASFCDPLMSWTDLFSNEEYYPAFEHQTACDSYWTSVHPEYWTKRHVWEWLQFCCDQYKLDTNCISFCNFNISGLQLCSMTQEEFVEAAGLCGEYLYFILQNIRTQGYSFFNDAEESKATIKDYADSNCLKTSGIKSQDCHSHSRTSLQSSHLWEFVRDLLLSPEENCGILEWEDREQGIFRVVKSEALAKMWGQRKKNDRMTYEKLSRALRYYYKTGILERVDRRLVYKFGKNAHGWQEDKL
Method in brief: as §1

ETV3 = molecular target: T12, ETV3 (Homo sapiens, UniProt P41162-2 1-143); conditions: protein: recombinant; tags: N-terminal GST; dsDNA, one strand shown
T12 sequence: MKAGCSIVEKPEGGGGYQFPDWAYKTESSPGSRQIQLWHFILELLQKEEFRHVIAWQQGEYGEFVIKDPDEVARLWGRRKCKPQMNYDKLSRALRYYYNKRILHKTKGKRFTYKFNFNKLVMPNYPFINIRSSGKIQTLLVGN
Method in brief: as §1

ETV6 = ETV6 (Homo sapiens, UniProt P41212 1-452); conditions: protein: recombinant; tags: N-terminal GST; dsDNA, one strand shown
Method in brief: as §1

Sequence of ETV1 (P50549 whole entry): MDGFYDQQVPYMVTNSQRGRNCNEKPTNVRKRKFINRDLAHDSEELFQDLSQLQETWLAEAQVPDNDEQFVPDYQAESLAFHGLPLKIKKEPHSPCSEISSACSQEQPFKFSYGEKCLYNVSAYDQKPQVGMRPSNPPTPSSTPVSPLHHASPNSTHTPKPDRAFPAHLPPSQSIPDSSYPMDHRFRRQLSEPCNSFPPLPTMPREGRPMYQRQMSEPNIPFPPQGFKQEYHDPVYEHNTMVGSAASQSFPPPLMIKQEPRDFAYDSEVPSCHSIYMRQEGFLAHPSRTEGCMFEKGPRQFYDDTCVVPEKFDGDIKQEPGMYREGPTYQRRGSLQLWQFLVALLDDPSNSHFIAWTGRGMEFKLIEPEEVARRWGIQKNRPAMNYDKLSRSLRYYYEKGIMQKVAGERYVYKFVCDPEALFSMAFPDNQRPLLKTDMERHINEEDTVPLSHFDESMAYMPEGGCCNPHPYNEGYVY
Sequence of ETV6 (P41212 whole entry): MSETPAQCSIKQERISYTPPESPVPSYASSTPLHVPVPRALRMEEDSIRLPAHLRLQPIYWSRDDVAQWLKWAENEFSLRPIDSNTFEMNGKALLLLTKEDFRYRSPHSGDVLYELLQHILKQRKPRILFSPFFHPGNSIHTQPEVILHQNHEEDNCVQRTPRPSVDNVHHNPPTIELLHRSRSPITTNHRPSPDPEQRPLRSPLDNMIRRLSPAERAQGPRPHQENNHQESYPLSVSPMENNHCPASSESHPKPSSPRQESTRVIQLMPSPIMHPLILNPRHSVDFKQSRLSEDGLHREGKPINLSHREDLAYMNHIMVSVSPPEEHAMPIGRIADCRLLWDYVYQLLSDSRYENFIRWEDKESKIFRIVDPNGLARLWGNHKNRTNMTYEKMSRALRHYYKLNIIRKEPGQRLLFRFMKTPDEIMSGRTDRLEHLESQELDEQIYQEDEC
Sequence of ELF4 (Q99607 whole entry): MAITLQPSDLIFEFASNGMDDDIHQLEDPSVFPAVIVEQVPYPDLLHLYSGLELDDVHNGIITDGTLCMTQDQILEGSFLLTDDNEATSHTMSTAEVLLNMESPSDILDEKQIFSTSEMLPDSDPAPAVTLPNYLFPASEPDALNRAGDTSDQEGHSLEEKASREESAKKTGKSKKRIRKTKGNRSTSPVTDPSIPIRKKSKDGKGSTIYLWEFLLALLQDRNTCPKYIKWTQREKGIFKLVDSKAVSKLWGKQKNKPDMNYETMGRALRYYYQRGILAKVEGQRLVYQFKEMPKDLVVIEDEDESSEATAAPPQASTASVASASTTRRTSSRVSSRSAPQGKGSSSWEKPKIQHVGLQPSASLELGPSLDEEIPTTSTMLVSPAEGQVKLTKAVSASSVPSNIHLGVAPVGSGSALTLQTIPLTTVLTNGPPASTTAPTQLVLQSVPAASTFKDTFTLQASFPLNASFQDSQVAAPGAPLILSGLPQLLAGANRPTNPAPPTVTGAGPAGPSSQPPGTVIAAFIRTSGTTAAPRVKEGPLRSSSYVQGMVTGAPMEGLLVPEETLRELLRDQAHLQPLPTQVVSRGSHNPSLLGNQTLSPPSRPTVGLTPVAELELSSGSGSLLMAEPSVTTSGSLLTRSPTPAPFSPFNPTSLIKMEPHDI
Sequence of ETV5 (P41161 whole entry): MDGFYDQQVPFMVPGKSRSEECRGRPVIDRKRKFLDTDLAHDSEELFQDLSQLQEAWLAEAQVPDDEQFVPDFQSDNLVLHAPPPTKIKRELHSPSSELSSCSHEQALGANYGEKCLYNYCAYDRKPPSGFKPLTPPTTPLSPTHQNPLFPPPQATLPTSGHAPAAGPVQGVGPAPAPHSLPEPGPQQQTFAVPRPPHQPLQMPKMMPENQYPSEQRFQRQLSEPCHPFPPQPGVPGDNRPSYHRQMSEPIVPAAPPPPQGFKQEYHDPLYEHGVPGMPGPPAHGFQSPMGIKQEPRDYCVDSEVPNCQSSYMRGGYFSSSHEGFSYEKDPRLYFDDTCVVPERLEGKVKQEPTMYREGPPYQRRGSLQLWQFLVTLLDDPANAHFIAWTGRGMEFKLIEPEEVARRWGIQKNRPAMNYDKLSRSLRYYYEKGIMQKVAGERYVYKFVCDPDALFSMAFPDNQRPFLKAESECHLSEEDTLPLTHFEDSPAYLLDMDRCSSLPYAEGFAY
Sequence of HSF1 (Q00613 whole entry): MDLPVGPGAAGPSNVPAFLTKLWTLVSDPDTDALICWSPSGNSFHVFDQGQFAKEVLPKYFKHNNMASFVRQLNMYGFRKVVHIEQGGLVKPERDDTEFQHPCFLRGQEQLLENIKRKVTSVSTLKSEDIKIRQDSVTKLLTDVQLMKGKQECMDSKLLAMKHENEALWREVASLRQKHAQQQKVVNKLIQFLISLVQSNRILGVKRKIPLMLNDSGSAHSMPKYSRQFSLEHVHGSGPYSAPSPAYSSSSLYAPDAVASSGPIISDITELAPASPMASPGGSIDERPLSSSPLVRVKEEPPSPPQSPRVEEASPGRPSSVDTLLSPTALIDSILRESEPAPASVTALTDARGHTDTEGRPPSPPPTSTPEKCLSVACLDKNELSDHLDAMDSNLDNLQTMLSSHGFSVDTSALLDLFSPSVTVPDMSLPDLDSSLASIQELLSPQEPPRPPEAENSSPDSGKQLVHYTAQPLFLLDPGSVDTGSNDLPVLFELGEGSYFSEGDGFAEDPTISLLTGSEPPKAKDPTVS

Sequence	binding signal (FEV)	binding signal (ETV5)	binding signal (HSF1)	binding signal (SPIC)	binding signal (ELF4)	binding signal (ELK4)	binding signal (ETV2)	binding signal (ELF3)	binding signal (ETV1)	binding signal (ERF)	binding signal (ETV3L)	binding signal (ETS2)	binding signal (SPDEF)	binding signal (ETV7)	binding signal (ELF5)	binding signal (ETV3)	binding signal (ETV6)
CTGACA	1.19 fold enrichment (6-mer frequency, TF over GST control)	1.22 fold enrichment (6-mer frequency, TF over GST control)	1.01 fold enrichment (6-mer frequency, TF over GST control)	1.03 fold enrichment (6-mer frequency, TF over GST control)	1.27 fold enrichment (6-mer frequency, TF over GST control)	1.29 fold enrichment (6-mer frequency, TF over GST control)	1.2 fold enrichment (6-mer frequency, TF over GST control)	1.25 fold enrichment (6-mer frequency, TF over GST control)	1.19 fold enrichment (6-mer frequency, TF over GST control)	1.21 fold enrichment (6-mer frequency, TF over GST control)	1.34 fold enrichment (6-mer frequency, TF over GST control)	1.22 fold enrichment (6-mer frequency, TF over GST control)	1.24 fold enrichment (6-mer frequency, TF over GST control)	1.37 fold enrichment (6-mer frequency, TF over GST control)	1.26 fold enrichment (6-mer frequency, TF over GST control)	1.24 fold enrichment (6-mer frequency, TF over GST control)	1.24 fold enrichment (6-mer frequency, TF over GST control)
TGGCAC	1.31 fold enrichment (6-mer frequency, TF over GST control)	1.18 fold enrichment (6-mer frequency, TF over GST control)	1.03 fold enrichment (6-mer frequency, TF over GST control)	1.24 fold enrichment (6-mer frequency, TF over GST control)	1.25 fold enrichment (6-mer frequency, TF over GST control)	1.12 fold enrichment (6-mer frequency, TF over GST control)	1.24 fold enrichment (6-mer frequency, TF over GST control)	1.18 fold enrichment (6-mer frequency, TF over GST control)	1.11 fold enrichment (6-mer frequency, TF over GST control)	1.21 fold enrichment (6-mer frequency, TF over GST control)	1.2 fold enrichment (6-mer frequency, TF over GST control)	1.14 fold enrichment (6-mer frequency, TF over GST control)	1.12 fold enrichment (6-mer frequency, TF over GST control)	1.18 fold enrichment (6-mer frequency, TF over GST control)	1.05 fold enrichment (6-mer frequency, TF over GST control)	1.19 fold enrichment (6-mer frequency, TF over GST control)	1.16 fold enrichment (6-mer frequency, TF over GST control)
